Source: PubChem BioAssay
Hits are enriched below; roughly 0.4% of the tested compounds scored in any of these assays.
Cdc42 wt GTP: human Cdc42 wildtype GTP binding change, either direction. P60953. GST-Cdc42 beads, Bodipy-GTP binding, flow cytometry; actives lie on both sides. percent activity (GTP binding), % at 10 µM. 190,000 compounds, 0.2% hits;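 active means percent activity GTP binding at least 20 points away from the 100% baseline, either down as inhibitor or up as activator; inconclusive means compound flagged as likely green fluorescent from well-wide comparison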;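 further: median bead fluorescence of bound Bodipy-FL-GTP at 100 nM; below 100% means less GTP binding so inhibitor and above means activator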
Target sequence (P60953 whole entry, looked up): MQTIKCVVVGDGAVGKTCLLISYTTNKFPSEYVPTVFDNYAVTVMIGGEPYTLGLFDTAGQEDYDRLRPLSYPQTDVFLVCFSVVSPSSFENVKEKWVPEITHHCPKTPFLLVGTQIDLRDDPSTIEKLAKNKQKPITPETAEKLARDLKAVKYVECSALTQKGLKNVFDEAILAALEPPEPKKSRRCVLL
Rab7 wt modul: dog Rab7 wildtype GTP binding, inhibitors and activators. 190,000 compounds, 0.055% hits. GST-Rab7 beads, fluorescent GTP binding, flow cytometry; actives lie on both sides; untreated = 100%, excess cold GTP = 0%. GTP binding activity (percent of control), % at 10 µM;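 active means fluorescent GTP binding to Rab7 beads changed by at least 20 points from the 100% baseline, either direction, mostly lower; inconclusive means compound itself probably fluorescent, or too few beads counted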;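 further: median green fluorescence of bound Bodipy-FL-GTP per Rab7 bead population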
Rab2A wt mod: changes GTP binding to wildtype dog Rab2A, up or down | P61105 | GST-Rab2 wt beads, Bodipy-GTP binding, flow cytometry | GTP binding activity, % at 10 µM | 190,000 compounds, 0.19% hits;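 active means GTP binding activity at least 20 points away from 100%, either lowered or raised; inconclusive means signal likely due to the compound's own green fluorescence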
HRas wt GTP: human HRas wildtype GTP binding, change in either direction. P01112. GST-Ras wt beads, Bodipy-FL-GTP binding, flow cytometry; actives lie on both sides. GTP binding activity, % at 10 µM. 190,000 compounds, 0.14% hits;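 active means GTP binding activity at least 20% away from the 100% baseline, either lowered as inhibitor or raised as activator; inconclusive means flagged as likely green fluorescent, judged across all proteins in the well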
Target sequence (P01112 whole entry, looked up): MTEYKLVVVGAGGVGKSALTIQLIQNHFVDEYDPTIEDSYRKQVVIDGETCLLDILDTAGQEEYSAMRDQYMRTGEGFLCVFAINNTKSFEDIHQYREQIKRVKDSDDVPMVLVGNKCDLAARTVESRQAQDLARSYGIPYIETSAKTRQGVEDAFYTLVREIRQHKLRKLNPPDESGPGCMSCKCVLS
Rac1 mut GTP: human Rac1 activated mutant GTP binding change; 190,000 compounds, 0.11% hits; AID 764; percent activity (GTP binding), % at 10 µM; P63000; GST-Rac1 activated beads, fluorescent GTP binding, flow cytometry; actives lie on both sides; 100% means binding = to untreated wells;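 active means GTP binding at least 20 percentage points away from the 100% baseline, in either direction, so actives lie on both sides; inconclusive means Compound likely fluorescent itself, or too few beads counted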
Rac1 wt GTP bind: human Rac1 wildtype GTP binding, inhibitors and activators; P63000; GTP binding activity (% of control), % at 10 µM; 190,000 compounds, 0.27% hits; AID 757; GST-Rac1 beads, fluorescent GTP binding, flow cytometry; actives lie on both sides; 0 = cold GTP competed, 100 = untreated;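 active means GTP binding activity at least 20 points away from the 100% control level, either lower or higher; inconclusive means compound flagged as likely green fluorescent, judged across all proteins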
Large screens that a line does not name were inactive; [ ] = another dose, or the depositor's remark.

CC(NC(=O)COc1ccccc1F)C1CC2CCC1C2 (stereo not drawn)	none
COCC(=O)N1CCN(c2nc3ccccc3o2)CC1	none
COCCOC(=O)c1c(C)oc2ccc(OC(=O)c3ccc4c(c3)OCO4)cc12	Cdc42 wt GTP 77, Rab7 wt modul 79, Rab2A wt mod 76, Rac1 mut GTP 73, Rac1 wt GTP bind 75
COc1ccc(-c2cn(-c3ccccc3)c3[n+]2CCS3)cc1	none
Cc1cccc(CSc2ncccc2C(=O)O)c1	Cdc42 wt GTP 149[activator], Rab7 wt modul 120[activator], Rab2A wt mod 132[activator], HRas wt GTP 129[activator], Rac1 mut GTP 134[activator], Rac1 wt GTP bind 161[activator]
CCCCN(C)C1CCN(C(=S)Nc2cccc(SC)c2)CC1	none
COc1ccc(C(=O)Nc2nc3ccccc3[nH]2)cc1S(=O)(=O)N1CCOCC1	Cdc42 wt GTP 78, Rab2A wt mod 77
Cc1cc(NS(=O)(=O)c2ccc(Nc3nc(-c4ccc(C)c(C)c4)cs3)cc2)no1	none
N#Cc1c2ccc(O)cc2n2ccccc12	none
COc1cc(NC(=O)COC(=O)/C=C/c2ccc(Cl)cc2Cl)cc(OC)c1	none
Cc1cc(NC(=S)N(Cc2ccc(Br)cc2)Cc2ccc(C(=O)O)cc2)ccc1Cl	none
O=C(O)CSc1ccc2nnc(-c3cccnc3)n2n1	Rac1 wt GTP bind 78
COc1ccc(-c2c(C#N)c(N)nc3c2CCc2ccccc2-3)cc1OC	none
O=C(CN1C(=O)S/C(=C/c2cccnc2)C1=O)N1CCOCC1	Rab2A wt mod 70, HRas wt GTP 78
O=C(CCCCCNC(=O)c1ccccc1)N=Nc1c(O)[nH]c2c(Br)cc(Br)cc12	none
Cc1ccc(N2CCN(S(=O)(=O)N3CCOCC3)CC2)cc1C	none
S=C(NCCc1ccccc1)NC1CC1	Rac1 wt GTP bind 123[activator]
CCn1c(SCC(=O)O)nnc1-c1cc2c(C)nn(-c3ccccc3)c2s1	Rac1 wt GTP bind 79.0
O=C1C=C(NCc2ccc3c(c2)OCO3)CC(c2ccccc2)C1 (stereo not drawn)	none
CN(CC(=O)NCCc1ccccc1)S(=O)(=O)c1ccccc1	none
CC1=NC(=O)C(N=Nc2ccccc2C(=O)O)N1c1ccccc1 (stereo not drawn)	Rac1 wt GTP bind 79
Oc1ccc(NC(=S)N=Nc2c(O)[nH]c3ccc(Br)cc23)cc1	Cdc42 wt GTP 79.0, Rab2A wt mod 79.0, Rac1 wt GTP bind 79.0
CS(=O)(=O)Nc1ccccc1C(=O)O	none
COc1cccc(NC(=O)COC(=O)/C=C/c2ccc(Cl)cc2Cl)c1	Cdc42 wt GTP 79, Rab2A wt mod 79, Rac1 wt GTP bind 77
Cc1ccc(S(=O)(=O)/N=C(\N)Nc2nc(C)c3ccccc3n2)cc1	none
COC(=O)COc1ccc(/C=N/NC(=O)c2ccc(N(Cc3ccccc3)S(C)(=O)=O)cc2)cc1	Rab2A wt mod 76, Rac1 wt GTP bind 76
COC12NC(=O)N(C)C1(OC)C(=O)N(C)C(=O)N2C (stereo not drawn)	none
Cc1ccc(-n2c(SCc3cc(=O)n4ccsc4n3)nnc2-c2cccnc2)c(C)c1	Cdc42 wt GTP 146[activator], Rac1 mut GTP 120[activator], Rac1 wt GTP bind 163[activator]
O=Nc1c(O)[nH]c2ccc(F)cc12	none
CCOC(=O)C1=NN(C(=O)c2ccc(OC)cc2)C(O)(c2ccc(Cl)cc2)C1 (stereo not drawn)	none
O=C(O)C1CCCN1C(=O)OCc1ccccc1 (stereo not drawn)	Cdc42 wt GTP 128.0[activator], Rab7 wt modul 120.0[activator], Rab2A wt mod 122.0[activator], HRas wt GTP 121.0[activator], Rac1 mut GTP 121.0[activator], Rac1 wt GTP bind 139.0[activator]
COC(CNC(=O)C1CCCN1C(=O)OCc1ccccc1)OC (stereo not drawn)	Rac1 wt GTP bind 121.0[activator]
CCCC(=O)Nc1nc(C)c(-c2csc(Nc3cc(OC)ccc3OC)n2)s1	none
COc1cc(/C=N/NC(=O)C(Cc2c[nH]c3ccccc23)NC(=O)OCc2ccccc2)cc([N+](=O)[O-])c1O (stereo not drawn)	Rab2A wt mod 77, Rac1 wt GTP bind 78
Cc1ccc(Nc2n[nH]c(C)c2[N+](=O)[O-])c(C)c1	Rab7 wt modul inconclusive, Rab2A wt mod 192.0[activator], HRas wt GTP 154.0[activator], Rac1 mut GTP inconclusive
O=C(O)COc1ccccc1/C=N/Nc1ccc(S(=O)(=O)Nc2ccc(Cl)cc2)cc1[N+](=O)[O-]	Cdc42 wt GTP 79
O=C(N1CCOCC1)C12CC3CC(C1)CC(n1cnc(Cl)n1)(C3)C2	none
C/C(=N\Nc1ccc(S(N)(=O)=O)cc1[N+](=O)[O-])c1ccc2c(c1)OCO2	Rac1 wt GTP bind 76.0
Cc1ccc(-n2[nH]c(C)c(C=Nc3ccc(Br)cn3)c2=O)cc1	none
CC(=O)OC1C(N2CCCCC2)c2c(ccc(/C=C/C(=O)N3CCCCC3)c2O)OC1(C)C (stereo not drawn)	none
CC(C)CCn1c(CN2CCN(Cc3ccccc3)CC2)nc2c1c(=O)n(C)c(=O)n2C	Cdc42 wt GTP 156[activator], Rab2A wt mod 123[activator], Rac1 mut GTP 120[activator], Rac1 wt GTP bind 159[activator]
C/C(=N\NC(=O)c1ccc(Cl)c(S(=O)(=O)Nc2ccccc2Cl)c1)c1ccncc1	Rac1 wt GTP bind 73
COc1cccc(NC(=O)c2cc(OC)c(OC)c(OC)c2Br)c1	none
CCOC(=O)C1=C(N)OC2=C(C(=O)CCC2)C1c1ccco1 (stereo not drawn)	none
Cc1cccc(NC(=O)NC(C)C(c2ccccc2)N2CCN(C)CC2)c1 (stereo not drawn)	none
Cc1nc2ccc(Cl)cc2c(-c2ccccc2Cl)c1CC(=O)O	none
O=C(Cn1cnc2c(nnn2Cc2ccccc2)c1=O)NCC1CCCO1 (stereo not drawn)	none
Cc1ccc(O)c(C(=O)c2cnn(C(=O)Cc3csc(C)n3)c2)c1	Rab7 wt modul 79.0, HRas wt GTP 77.0
CCc1nnc(NS(=O)(=O)c2ccc(Nc3ccc4nonc4c3[N+](=O)[O-])cc2)s1	Rab2A wt mod 76, HRas wt GTP 77, Rac1 wt GTP bind 77
O=S(=O)(Nc1ncn[nH]1)c1ccc2ccccc2c1	Cdc42 wt GTP 121[activator], Rac1 wt GTP bind 126[activator]
Cc1ccc(NC(=S)Nc2ccc3nc(-c4ccccn4)c(-c4ccccn4)nc3c2)cc1C	Rac1 wt GTP bind 125[activator]
COc1cc(-c2cc(=O)c3ccccc3o2)ccc1O	none
CCOc1cc(S(=O)(=O)NCc2ccncc2)ccc1Cl	none
O=C(COC(=O)/C=C/c1cccs1)Nc1ccccc1Cl	none
